Compound activity: PubChem BioAssay, University of Kansas High Throughput Screening Laboratory
Pf apPOL block: Pf-apPOL DNA polymerase inhibition; Recombinant Pf-apPOL, molecular beacon fluorescence, 1.5 h; inhibition, % at 10 µM; 210,000 compounds, 0.25% hits; AID 1794808
mHTT-CaM PPI inh: mHTT-calmodulin interaction abrogation | P42858 | AlphaScreen His-mHTT/GST-CaM binding, luminescence | inhibition, % at 15 µM | 190,000 compounds, 3.6% hits | AID 1671202
Large screens that a line does not name were inactive; ! = not active in a repeat. Most compounds without a hit are left out; they make up all but 3.6% or so of the library. No stated cut-off is given here; in the data, active means inhibition above about 50%; inactive means the rest.

NC(=O)c1c(NC(=O)C2CCCN(C(=O)c3ccco3)C2)sc2c1CCCC2 (stereo unspecified)	mHTT-CaM PPI inh 73.0
O=C(c1ccc(N2CCNC(c3ccccc3)C2)nc1)N1CCc2ccccc2C1 (stereo unspecified)	mHTT-CaM PPI inh 70.9
CCc1ccc(CCNC(=O)O[C@@H]2C[C@H]3C[C@@H]2[C@H]2CCCCN2[C@H]3C)cc1	none
COc1cc(OC)c(OC)cc1/C=C1/N=C(c2cccc(Cl)c2Cl)OC1=O	none
COc1cc(C(O)C[N+](=O)[O-])ccc1OCc1ccccc1 (stereo unspecified)	none
O=C(NCc1ccccc1Br)c1ccc(-c2cncnc2)nc1	none
CCN(CC)CCN1C(=O)C2C3CCC(O3)C2C1=O (stereo unspecified)	none
CCSc1nnc(NC(=O)CSc2nnc(-c3ccco3)c(-c3ccco3)n2)s1	mHTT-CaM PPI inh 81
CCCCCCCC(=O)NN1C(=O)C(=Cc2ccc(O)c(OC)c2)SC1=S	mHTT-CaM PPI inh 88
CCc1cccc(CC)c1NC(=O)c1c(-c2ccccc2Cl)noc1C	none
COc1cc(OC)c2c(-c3ccccc3)cc(=O)oc2c1C(CCN1CCCC(C)C1)c1ccc2c(c1)OCO2 (stereo unspecified)	mHTT-CaM PPI inh 100
COc1cccc(CNC(=O)N2CCCC2c2cccc(F)c2)c1 (stereo unspecified)	none
Cc1ccc(C(=O)N2CCCN(c3nc4c(s3)c(C)nn4-c3ccc(F)cc3)CC2)cc1	none
CCC(=O)NCc1nc2c(n1C)CN(C(=O)Cc1ccc(C)cc1)CC2	none
O=C(Cc1ccccc1)Nc1cc(-c2nc3ncccc3o2)ccc1Cl	none
COC(CNC(=O)c1cnn2c(C)c(Cc3ccccc3)c(C)nc12)OC	none
CCN(CC)c1ccc(/C=C2\N=C(c3cccc([N+](=O)[O-])c3)OC2=O)cc1	none
CCCCOC(=O)C(=O)Nc1ccc(Cl)cc1	none
O=[N+]([O-])CS(=O)(=O)c1cccc(Cl)c1	none (no result: mHTT-CaM PPI inh)
O=C(Nc1nnc(C2CC(=O)N(c3ccc(F)cc3)C2)o1)c1cccc(F)c1 (stereo unspecified)	none
COc1cc2cc(OC(=O)c3ccc([N+](=O)[O-])cc3)nc(C)c2cc1OC	none (no result: mHTT-CaM PPI inh)
Cc1c(Cl)c(C)c([N+](=O)[O-])c(O)c1C=Nc1cccc(O)c1	mHTT-CaM PPI inh 76
Clc1ccc2c(c1)-c1c(cnc3ccc(Cl)cc13)CO2	none (no result: mHTT-CaM PPI inh)
CCC(C)(Nc1ccc(N(C)C)cc1)c1nnnn1-c1c(C)cccc1C (stereo unspecified)	mHTT-CaM PPI inh 55.0
COc1cc(-c2nc(-c3ccsc3)c(-c3ccccc3)[nH]2)cc(OC)c1O	mHTT-CaM PPI inh 87
CN(CC(=O)N1CCCCCC1)S(=O)(=O)c1ccc2[nH]c3c(c2c1)CCCC3	none
N#Cc1ccccc1CSc1nnc2c(n1)[nH]c1ccccc12	none
COc1ccc(Nc2n[nH]nc2C(=O)Nc2cccc(SC)c2)cc1	mHTT-CaM PPI inh 50
Cc1cc(-c2ccccc2)nc2cc(C(=O)N3CCCC3)nn12	none
Cc1cc2c(C(C)C)c(O)c(O)c(C=O)c2c(O)c1-c1c(C)cc2c(C(C)C)c(O)c(O)c(C=O)c2c1O	Pf apPOL block 87.8! (no result: mHTT-CaM PPI inh)
Cc1ccc(OCC(=O)N2CCCC2c2nc(-c3cccc(C)c3)no2)cc1 (stereo unspecified)	mHTT-CaM PPI inh 80
Cc1ccc(C(=O)N2CCCC(c3nncn3-c3ccccc3)C2)cc1 (stereo unspecified)	none
COc1cc(OC)cc(C(=O)N2CCC(C(=O)NCc3ccccc3)CC2)c1	none
Fc1ccc(-c2csc(Nc3ccc(Br)cc3)n2)cc1	mHTT-CaM PPI inh 98
COc1ccc(NC(=O)C2CCN(c3cc(N4CCCC4)ncn3)CC2)cc1Cl	mHTT-CaM PPI inh 54
CC(C)N1C(=O)C(C)(C(=O)NCc2ccc(Br)cc2)Oc2cccnc21 (stereo unspecified)	mHTT-CaM PPI inh 95
O=[N+]([O-])c1cc([N+](=O)[O-])c2cnn(-c3ccccc3)c2c1	none
Cc1nc2c(C(=O)NCc3ccccc3)cnn2c(C)c1Cc1ccc(Cl)cc1	none
O=C(Cc1nnc(-c2ccc3ncccc3c2)o1)Nc1cc(F)cc(F)c1	none
CN(C)CCCNC(=O)c1ccc(/C=N/O)[n+](C)c1	none
O=C(NCc1ccco1)c1nn2c(c1Br)NC(c1cccs1)CC2C(F)(F)F (stereo unspecified)	none
O=C(Cn1c(-c2ccccc2F)nc2ccccc2c1=O)Nc1ccc(F)c(Cl)c1	mHTT-CaM PPI inh 91
CCC(=O)N1CCc2sc(S(=O)(=O)NCc3cccc(Br)c3)cc2C1	none
CC(C)(C)n1nc2c(c1NC(=O)c1cc([N+](=O)[O-])ccc1Cl)CSC2	none
Cc1nc2ccccn2c1-c1csc(N)n1	none (no result: Pf apPOL block)
O=[N+]([O-])c1cc([N+](=O)[O-])c2oc(-c3ccccc3)c(Br)c2c1O	mHTT-CaM PPI inh 96.0
Cc1ccc(C2CN(C(=O)c3ccccc3)CC2C(=O)NCC(C)C)cc1 (stereo unspecified)	none
CCOc1ccc(CN2CCC(C(=O)N3CCCCC3)CC2)cc1	none
Cc1nc(N)[nH]c(=O)c1Oc1ccccc1	none
O=C1NC(c2ccccn2)Nc2sc3c(c21)CCC3 (stereo unspecified)	mHTT-CaM PPI inh 69
CC(=O)Nc1ccc(SC[C@H](Cc2ccccc2)N2CCN(CCc3ccccc3)CCC2=O)cc1	mHTT-CaM PPI inh 100
CC(C)C[C@@H](CO)N1CCN(CCc2ccccc2)CCC1=O	none
CCOc1cc(C2Nc3cc(C)c(C)cc3NC3=C2C(=O)CC(C)(C)C3)cc(Cl)c1O (stereo unspecified)	mHTT-CaM PPI inh 53
COc1ccc(OC)c(NC(=O)CN(c2cccc([N+](=O)[O-])c2)S(C)(=O)=O)c1	none
O=C(c1cnccn1)N1CCC(c2cc(-c3ccccc3)n[nH]2)CC1	none
COc1ccc(C2=NN(C(=O)CN3CCCCC3)C(c3ccccc3F)C2)cc1 (stereo unspecified)	mHTT-CaM PPI inh 69
COc1ccc(NC(=O)CSc2nc3ccccc3o2)c([N+](=O)[O-])c1	none
Cn1nccc1C(=O)N1CCCC(C)(C(=O)NCc2ccccc2)C1 (stereo unspecified)	none
COC(=O)c1ccc(NS(=O)(=O)c2ccc3[nH]c4c(c3c2)CCCC4)cc1	none
c1ccc(CCc2nnc(-n3cccc3)s2)cc1	none
N#Cc1c(SCC(=O)NC2CC2)sc2c(O)cc(=O)[nH]c12	none (no result: Pf apPOL block)
CC12CC(NC(=O)N1c1cccc(Br)c1)c1cc(Cl)ccc1O2 (stereo unspecified)	none
COc1ccc(C2CC(=O)Oc3cc(OC)c(OC)c(OC)c32)cc1 (stereo unspecified)	none
Cc1ccc(NC(=O)c2cccn2Cc2noc(C)n2)c(Br)c1	none
CN(Cc1ccco1)C(=O)c1noc2c1CCCCC2	none
Cc1ccc(-c2noc(C3CCN(CC(=O)Nc4ccc(F)cc4)CC3)n2)cc1	none
O=C(Cn1cc(-c2ccc(F)cc2)oc1=O)N1CCN(c2cccc(Cl)c2)CC1	none
CC(C)(C)c1ccc(C(=O)NN=C(C(=O)O)c2ccccc2)cc1	none (no result: mHTT-CaM PPI inh)
COc1cc([N+](=O)[O-])cc2sc(NC(=O)c3ccco3)nc12	none
